# Results reported in PubChem BioAssay (NCATS).
# Records with an inconclusive call do not appear. A number with no mark means an inactive call. Activity calls are given as the source filed them. The call rests on the fitted dose curve; in most records, active means well fitted cell-killing curve with a large enough effect; inconclusive means small, poorly fitted or top-dose-only effect; inactive means no such curve, though single readings can be large or run the other way.
# Experiment: qHTS of pediatric cancer cell lines to identify multiple opportunities for drug repurposing: Primary screen for Rh30 cells (AID 1347107); further: nearly all actives have a fitted effect of over 75% in size; on activity change, negative = cytotoxic: on the % scale 0 is the no-effect control and ±100 the full control effect
# Details: Rh30 rhabdomyosarcoma viability, CellTiter-Glo luminescence, 48 h; series mostly up to 46 µM; activity change, negative = cytotoxic: at the top concentration
# How it was run: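 Viability after 48 h compound treatment at 37C, 500-1,000 cells/well, read as ATP luminescence with CellTiter-Glo. Primary screens used 11-point (MIPE, 0.78 nM-46 µM) or 8-point (NPC, 0.59 nM-46 µM) final concentrations; follow-up screens used 11-point dilutions.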
# Potency means the concentration at half of the fitted maximal effect.
SMILES,"activity change, negative = cytotoxic",Potency
Cc1nc2ccccc2c(=O)n1-c1ccccc1Cl,6.04% [at 92.7 µM],–
c1ccc2nc(N3CCNCC3)ccc2c1,4.38%,–
Nc1ccc(Cl)cc1C(=O)c1ccccc1F,14%,–
C[C@@H]1CC[C@H]2[C@@H](C)C(=O)O[C@@H]3O[C@@]4(C)CC[C@@H]1[C@]32OO4,8.97%,–
CN1CCC(N(Cc2ccccc2)c2ccccc2)CC1,6.73%,–
O=C1NCN(c2ccccc2)C12CCN(CCCOc1ccc(F)cc1)CC2,2.07%,–
Oc1ccc([C@H]2CNCc3c2ccc(O)c3O)cc1O,7.01%,–
C[C@]12C=CC(=O)C=C1CC[C@@H]1[C@@H]2CC[C@@]2(C)[C@H]1CC[C@]2(C)O,0.224%,–
C[C@]12CC[C@H]3[C@@H](CCC4=CC(=O)CC[C@@H]43)[C@@H]1CC[C@@H]2O,16.8%,–
CCO[C@H]1O[C@@H]2OC3(C)CC[C@H]4[C@H](C)CC[C@@H]([C@H]1C)[C@@]24OO3,10.1%,–
CC(CC(C#N)(c1ccccc1)c1ccccc1)N(C)C (configuration not stated),-13.8% [at 92.7 µM],–
CC[C@H]1C[C@@H]2C[C@H]3c4[nH]c5ccc(OC)cc5c4CCN(C2)[C@@H]13,2.81% [at 92.7 µM],–
C[C@@H]1C[C@@H]([C@H](O)CC2CC(=O)NC(=O)C2)C(=O)[C@@H](C)C1,-19.5%,–
C=CCN1CC[C@]23CCCC[C@H]2[C@H]1Cc1ccc(O)cc13,9.45%,–
CCS(=O)(=O)C(C)(C)S(=O)(=O)CC,4.61%,–
C[N+]1(C)[C@@H]2CC[C@H]1CC(OC(=O)C(CO)c1ccccc1)C2 (some centres not stated),-10.3%,–
CCC(=O)OC1(c2ccccc2)CCN(C)CC1,-15.3% [at 92.7 µM],–
Cc1nnc2n1-c1sc(CCc3ccc(CC(C)C)cc3)cc1C(c1ccccc1Cl)=NC2C (configuration not stated),9.16%,–

SMILES,"activity change, negative = cytotoxic",Potency
O=C(O)CCCCCCNC1c2ccccc2CCc2ccccc21,21.7%,–
CCC(=O)O[C@H]1CC[C@H]2[C@@H]3CCC4=CC(=O)CC[C@]4(C)[C@H]3CC[C@]12C,16.4%,–
CN(C)C(=S)SSC(=S)N(C)C,–,1.68 µM (active)
Clc1ccc(CO/N=C(\Cn2ccnc2)c2ccc(Cl)cc2Cl)c(Cl)c1,9.76%,–
O=C(N[C@@H]1N=C(c2ccccc2F)c2cccc3c2N(CC3)C1=O)c1cc2ccccc2[nH]1,0.428%,–
Cc1ncc2n1-c1ccc(Cl)cc1C(c1ccccc1F)=NC2,5.54%,–
C[C@]12CC[C@H]3[C@@H](CCC4=CC(=O)CC[C@@]43C)[C@@H]1CC[C@@H]2C(=O)O,16%,–
C[C@H](N)[C@H](O)c1ccc(O)c(O)c1,7.76%,–
O=C(CCl)c1ccc(Cl)cc1Cl,4.88%,–
O=C(CCCCl)c1ccc(F)cc1,21%,–
CC[C@]1(O)CC[C@H]2[C@@H]3CCC4=CCCC[C@@H]4[C@H]3CC[C@@]21C,5.81%,–
CCCCCCCCC(=O)NCc1ccc(O)c(OC)c1,-4.36%,–
O=C(NC(=O)c1c(F)cccc1F)Nc1cc(Cl)c(OC(F)(F)C(F)C(F)(F)F)cc1Cl (configuration not stated),13.4%,–
Nc1ccc(N)cc1,16.7%,–
CCOC(=O)NC(O)C(Cl)(Cl)Cl (configuration not stated),11.9%,–
N#Cc1nn(-c2c(Cl)cc(C(F)(F)F)cc2Cl)c(N)c1S(=O)C(F)(F)F (configuration not stated),2.19%,–
CC(Cc1ccccc1)NCc1ccccc1Cl (configuration not stated),-11.9%,–
C[C@]12Cc3nonc3C[C@@H]1CC[C@@H]1[C@@H]2CC[C@@]2(C)[C@H]1CC[C@]2(C)O,6.69%,–

# Experiment: qHTS of pediatric cancer cell lines to identify multiple opportunities for drug repurposing: Primary screen for Rh41 cells (AID 1347108); further: nearly all actives have a fitted effect of over 70% in size;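 on activity change, negative = cytotoxic: luminescence drop marks cytotoxic hits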
# Details: Rh41 rhabdomyosarcoma viability, CellTiter-Glo luminescence, 48 h; series mostly up to 46 µM; activity change, negative = cytotoxic: at the top concentration
# How it was run: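 Viability was measured as metabolically active cells after 48 hours of treatment, read by CellTiter-Glo luminescence. Compounds were tested at multiple final concentrations, giving concentration-response curves.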
SMILES,"activity change, negative = cytotoxic",Potency
Cc1nc2ccccc2c(=O)n1-c1ccccc1Cl,2.39% [at 92.7 µM],–
C[C@@H]1CC[C@H]2[C@@H](C)C(=O)O[C@@H]3O[C@@]4(C)CC[C@@H]1[C@]32OO4,-2%,–
CN1CCC(N(Cc2ccccc2)c2ccccc2)CC1,7.22%,–
CC(=O)OC1(c2ccccc2)CCN(CCc2ccccc2)CC1,–,49.5 µM (active)
O=C1NCN(c2ccccc2)C12CCN(CCCOc1ccc(F)cc1)CC2,9.73%,–
Oc1ccc([C@H]2CNCc3c2ccc(O)c3O)cc1O,7.57%,–
CC(CC(C#N)(c1ccccc1)c1ccccc1)N(C)C (configuration not stated),-25% [at 92.7 µM],–
CC[C@H]1C[C@@H]2C[C@H]3c4[nH]c5ccc(OC)cc5c4CCN(C2)[C@@H]13,–,30 µM (active)
C[C@@H]1C[C@@H]([C@H](O)CC2CC(=O)NC(=O)C2)C(=O)[C@@H](C)C1,–,4.69 µM (active)
C=CCN1CC[C@]23CCCC[C@H]2[C@H]1Cc1ccc(O)cc13,-1.38%,–
C[N+]1(C)[C@@H]2CC[C@H]1CC(OC(=O)C(CO)c1ccccc1)C2 (some centres not stated),-11.9%,–
C[C@H](CN1CCOCC1)C(C(=O)N1CCCC1)(c1ccccc1)c1ccccc1,–,46.9 µM (active)
O=C(O)CCCCCCNC1c2ccccc2CCc2ccccc21,18.2%,–
Cc1ncc2n1-c1ccc(Cl)cc1C(c1ccccc1F)=NC2,0.725%,–
C[C@H](N)[C@H](O)c1ccc(O)c(O)c1,1.38%,–
O=C(CCCCl)c1ccc(F)cc1,25.5%,–
CC[C@]1(O)CC[C@H]2[C@@H]3CCC4=CCCC[C@@H]4[C@H]3CC[C@@]21C,-12.3%,–
CCCCCCCCC(=O)NCc1ccc(O)c(OC)c1,-6.22%,–
O=C(NC(=O)c1c(F)cccc1F)Nc1cc(Cl)c(OC(F)(F)C(F)C(F)(F)F)cc1Cl (configuration not stated),23.3%,–
Nc1ccc(N)cc1,19.2%,–
CCOC(=O)NC(O)C(Cl)(Cl)Cl (configuration not stated),4.57%,–
